Many of the other results were omitted from the sample, so hits are more common in it than they were.
ARNT TACC3 PPI: disruptors of human ARNT/TACC3 interaction | inhibition, % at 9.99 µM | Q9Y6A5 | AlphaScreen His-ARNT PAS-B/GST-TACC3 binding, luminescence; TACC3 fragment carries E629A point mutation | 390,000 compounds, 0.66% hits | AID 623870;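 active = mean inhibition of replicates at least 50% and at least half of replicates each reaching 50%; inconclusive = half or more replicates reach 50% but mean below 50%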
ALR inh: human ALR oxidase inhibition via reduced H2O2 | AID 485317 | inhibition, % (test concentration not listed) | purified ALR, DTT oxidation, H2O2 HRP-luminol luminescence | 290,000 compounds, 3.8% hits;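 active = mean replicate inhibition above about 79%, with every replicate also reaching it, limit read from the data; inconclusive = only one of the two criteria met; inactive = mean below limit and not every replicate reaching it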
Target sequence (P55789 whole entry, looked up): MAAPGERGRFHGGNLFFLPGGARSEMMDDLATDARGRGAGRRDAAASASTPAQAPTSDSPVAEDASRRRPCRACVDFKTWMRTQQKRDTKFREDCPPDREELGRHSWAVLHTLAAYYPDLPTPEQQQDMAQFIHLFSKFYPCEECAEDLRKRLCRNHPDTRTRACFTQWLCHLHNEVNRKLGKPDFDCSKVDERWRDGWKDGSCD
PglD inh: PglD (C. jejuni) enzyme inhibition. 360,000 compounds, 0.098% hits. inhibition, % at 12.5 µM. AID 602405. purified PglD enzyme, DTNB colorimetric CoA detection; in the data active = inhibition above about 16%, passing the limit was not always enough; inconclusive = no clear call, values can overlap the other calls
ERp5 inh: inhibitors of human ERp5. Q15084. ERp5 insulin aggregation, absorbance 650 nm, 90 min. inhibition, % at 9.99 µM. 350,000 compounds, 0.05% hits;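 active = mean replicate inhibition above about 25%, with every replicate also reaching it, limit read from the data, passing the limit was not always enough; inconclusive = only one of those two criteria met; inactive = neither criterion met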
Target sequence (Q15084 whole entry, looked up): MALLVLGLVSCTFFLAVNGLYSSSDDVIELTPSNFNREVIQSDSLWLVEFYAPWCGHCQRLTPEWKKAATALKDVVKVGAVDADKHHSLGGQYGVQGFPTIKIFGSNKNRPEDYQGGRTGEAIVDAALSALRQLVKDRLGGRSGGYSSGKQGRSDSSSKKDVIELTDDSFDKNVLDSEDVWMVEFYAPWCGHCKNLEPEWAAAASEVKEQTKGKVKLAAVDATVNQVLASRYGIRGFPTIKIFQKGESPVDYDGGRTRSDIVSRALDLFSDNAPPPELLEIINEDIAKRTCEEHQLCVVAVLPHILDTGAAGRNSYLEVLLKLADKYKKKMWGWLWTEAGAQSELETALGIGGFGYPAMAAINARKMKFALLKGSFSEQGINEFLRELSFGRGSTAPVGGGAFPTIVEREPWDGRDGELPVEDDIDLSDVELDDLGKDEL
PDI inh: PDI (human) enzyme inhibition | 350,000 compounds, 0.052% hits | inhibition, % at 10 µM | PDI insulin aggregation turbidity, A650, 90 min | P07237;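 active = mean inhibition across replicates of 30% or more, whatever share of single replicates reach that level; inconclusive = mean inhibition below 30% while every single replicate reaches 30%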
NRP1-CendR mod: modulators of CendR peptide binding to human neuropilin-1; O14786; FAM-RPARPAR peptide binding to NRP-1, fluorescence polarization; inhibition, % at 25 µM; 360,000 compounds, 0.85% hits;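 active = inhibition or corrected inhibition above about 18%, plus a signal ratio from 0.5 to 1.5, limit read from the data, passing the limit was not always enough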
PglD inh SP: blocks Campylobacter jejuni PglD acetyltransferase activity. shares compounds with PglD inh. Purified C. jejuni PglD, DTNB absorbance 412 nm. inhibition, % at 20 µM. 320 tested, under 10 active. AID 743156;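 active = mean inhibition across replicates of at least 20% with every single replicate also at 20% or more; inconclusive = mean inhibition at least 20% but some replicate falls below 20%; inactive = mean inhibition under 20% and not all replicates reach it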;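 also: initial rate of CoA release by acetyl transfer from AcCoA to the UDP-4-amino sugar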
Numbers stand for hits; - = inactive; ? = inconclusive; . = no result given.

SMILES	ARNT TACC3 PPI	ALR inh	PglD inh	ERp5 inh	PDI inh	NRP1-CendR mod	PglD inh SP
CCOc1cc(C(=S)N2CCOCC2)ccc1OC(=O)c1ccc(C)cc1	-	-	45	-	-	-	-
Nc1ccccc1C(=O)NCc1ccc(F)cc1	-	-	-	-	-	-	.
COC(=O)c1ccc(C2C(Oc3ccc(OC)cc3)C(=O)N2CCc2ccc(OC)c(OC)c2)cc1 (centres undefined)	-	-	35	.	-	-	-
CCn1cc(/C=N\NC(=O)c2ccc3c(c2)c(C)c(C)n3Cc2ccccc2)c(C)n1	.	-	32	.	-	-	-
CCCNC(=O)Nc1ccc2c(c1)C(=O)N(C)C[C@@H](OC)[C@@H](C)CN[C@@H](C)CO2	-	.	-	-	.	.	.
CC1Cc2ccccc2N1C(=O)c1ccc(N2CCCC2)c([N+](=O)[O-])c1 (centres undefined)	.	-	22	-	-	-	-
CC1Oc2ccccc2N(CC(=O)N2CCCCC2)C1=O (centres undefined)	-	-	25	-	-	-	?
COc1ccc(N2CCN(/C(=N\S(=O)(=O)c3ccccc3)Nc3nc(C)cc(C)n3)CC2)cc1	-	-	26	.	-	-	-
CCOC(=O)c1c2n(c3ccc(O)cc13)CCCCC2	-	-	25	.	-	-	-
O=C(C[C@H]1C/C=C\C[C@@H](Cc2ccc(F)cc2)C(=O)O[C@@H](c2ccccc2)CNC1=O)NCCO	-	-	-	-	-	-	.
COc1ccc(-c2cnc3c(c2)C(=O)N([C@H](C)CO)C[C@@H](C)[C@@H](CN(C)C(=O)C2CCCCC2)O3)cc1	-	.	-	-	.	.	.
O=C(CNC(=O)c1ccco1)Nc1ccc(N2CCCCCC2)cc1	-	98	24	-	-	-	-
COc1ccc(CC(=O)NC(=S)NNC(=O)COc2c(C)cccc2C)cc1	-	-	23	.	-	-	-
CCSC1=NCN(CCCC(=O)O)CN1	-	-	20	.	-	-	-
CCc1nc2ccc(C(=O)NCCCn3ccnc3)cn2c1N(C)Cc1cccs1	.	.	20	-	-	-	-
CCOc1ccc(-c2n[nH]c(C(=O)NN)c2C)cc1	-	-	83	-	-	-	-
COC(=O)c1c(C(=O)OC)c(C)n(Cc2cccnc2)c1C	-	-	31	.	-	-	-
O=S(=O)(Nc1cccnc1)c1ccc(Br)c2ccccc12	-	-	66	-	-	-	-
CC1=C(C)CS(=O)N(S(=O)(=O)c2ccc(Cl)cc2)C1 (centres undefined)	-	99	23	.	-	-	-
CNC(=O)Nc1nnc(C(C)(C)C)s1	-	.	-	.	-	-	.
C/C=C/c1ccc([C@@H]2[C@H](CN(C)S(=O)(=O)c3ccccc3)N[C@@H]2CO)cc1	-	.	-	.	.	.	.
COc1cccc(-c2nc(CS(=O)(=O)CC(=O)NC3CCC(C)CC3)c(C)o2)c1 (centres undefined)	-	-	.	-	-	-	.
Cc1ccc(-n2cc(-c3ccccc3)c3c(=O)[nH]cnc32)cc1	-	-	45	-	-	-	-
O=S(=O)(Nc1ccc(Cl)cc1)c1cccc2nsnc12	-	-	21	-	-	-	-
CCn1c(=O)cc(SCC(=O)N2CCN(c3ccccc3OC)CC2)c2ccccc21	-	-	33	.	-	-	?
SMILES	ARNT TACC3 PPI	ALR inh	PglD inh	ERp5 inh	PDI inh	NRP1-CendR mod	PglD inh SP
Cc1ccc2oc(=O)c(/C=C(\O)CC(C)C)nc2c1	-	82	21	.	-	-	-
CC(=O)Nc1ccc(SCC(=O)Nc2ccccc2-c2ccccc2)cc1	-	98	20	-	-	-	-
N#CC1=C(N)Oc2cc(N)ccc2C1c1cccc(F)c1 (centres undefined)	-	?	72	-	-	-	-
Cc1nn(Cc2ccccc2)c(Cl)c1/C=N/NC(=O)c1cccnc1	-	-	25	-	-	-	-
Fc1ccc(-c2noc(-c3ccc4c(c3)CCO4)n2)cc1	-	-	-	-	-	-	.
COc1ccc(/C=N/NC(=O)c2cccc(NC(=O)c3ccccc3Cl)c2)cc1OC	-	-	.	-	-	-	.
COc1ccc(-c2cc(NC(C)=O)c3ncc(-c4ccc(OC)c(OC)c4)n3c2)c(OC)c1	.	.	32	-	-	-	-
CNC[C@@H]1Oc2ncc(Br)cc2C(=O)N([C@@H](C)CO)C[C@@H]1C	-	.	-	-	.	.	.
Cn1nnnc1SCCNS(=O)(=O)c1ccccc1	-	-	22	.	-	-	?
CC(=O)Nc1sc2c(c1CN1CCN(C)CC1)CCCC2	-	-	59	.	-	-	-
COc1ccc(N(CC(=O)Nc2cccc(C(C)=O)c2)S(=O)(=O)c2ccc(NC(C)=O)cc2)cc1	-	-	77	-	-	-	-
Cc1ccc(OCC(=O)N(C)CCc2ccccn2)cc1	-	-	24	-	-	-	-
Cn1c2ccccc2c2nnc(SCC(N)=O)nc21	-	-	47	-	-	-	-
Cc1c(Cl)cnc(NC(=O)COC(=O)CNC(=O)c2ccccc2)c1Cl	-	-	-	-	-	-	.
CCC(NC(=O)NCc1cccnc1)(C(F)(F)F)C(F)(F)F	-	.	20	.	-	-	-
CCOC(=O)c1c(C)[nH]c(N=Nc2cccc(OC)c2)c1C	-	-	-	-	-	-	.
CCNCCNC(=O)c1c(O)c2cccc3c2n(c1=O)CCC3	-	-	22	.	-	-	-
CN1c2ccc(-c3ccc(F)cc3)cc2[C@H]2[C@H](CCN2C(=O)c2ccncc2)[C@@H]1CO	-	.	-	-	.	.	.
O=C(c1ccccn1)N1C[C@H]2[C@@H](c3ccccc31)[C@@H](CO)N2C(=O)c1ccccn1	-	.	-	-	.	.	.
C[C@H](CO)N1C[C@H](C)[C@H](CN(C)Cc2ccc(C(=O)O)cc2)Oc2c(NS(=O)(=O)c3cn(C)cn3)cccc2C1=O	-	.	-	-	.	.	.
Cc1ccc(C(=O)Nc2nnc(-c3ccco3)o2)cc1	-	-	-	-	-	-	.
CCCc1cc(C(=O)NC2CCCC2)no1	-	-	58	-	.	-	-
CC(=O)C1=C(c2ccccc2)NC(=O)NC1c1ccc2c(c1)OCO2 (centres undefined)	-	-	-	-	-	-	.
CCN(CC)S(=O)(=O)c1ccc(S(=O)(=O)N(Cc2ccccn2)Cc2ccco2)cc1	-	-	-	-	-	-	.
S=C(NCc1ccncc1)NC1CCCCC1	-	-	27	-	-	-	-
CCc1ccc(N=C2NC(=O)/C(=C/c3cc(Br)c(OCC(=O)O)c(OC)c3)S2)cc1	-	98	27	-	?	-	20
CO[C@@H]1CN(C)C(=O)c2cc(NS(=O)(=O)c3cccc(C)c3)ccc2OC[C@@H](C)N(C(=O)Cc2cccnc2)C[C@H]1C	-	.	-	-	.	.	.
CN(C)C(=O)[C@@]1(Cc2ccccc2)COC(c2ccc(OCCCO)cc2)=N1	.	.	-	-	.	.	.

Screens as filed in PubChem BioAssay.
